Results published in PubChem BioAssay AID411 (National Center for Advancing Translational Sciences (NCATS), 2006).
In all, about 72,000 compounds went through this assay and about 1,600 (2.2%) were called active. Many of the other results were omitted from the sample, so actives are more common in it than they were. Unmarked numbers belong to inactive results. Calls come from the whole dose curve; as a rule, active = well fitted inhibition curve with a large enough effect; inconclusive = small, poorly fitted or top-dose-only effect; inactive = flat fitted curve, though single readings scatter.

target: Luciferin 4-monooxygenase (Photinus pyralis) (UniProt P08659); test: qHTS Assay for Inhibitors of Firefly Luciferase; conditions: purified firefly luciferase, luminescence, 8 min; series mostly up to 57.1 µM; note: nearly all actives have a fitted effect of over 40% in size
Protocol: To aid in the interpretation of high-throughput screening (HTS) results derived from luciferase-based assays, we used quantitative HTS, an approach that defines the concentration-response behavior of each library sample, to profile the ATP-dependent luciferase from Photinus pyralis against more than 72 000 samples. Luciferase (PKLight, Cambrex Corporation) was assayed for its ability to generate light using ATP and luciferin as substrates. The ATP concentration in the assay (10 uM) was within the linear range of enzyme activity for the assay conditions used. See following reference for further details: [1] Auld DS, Southall NT, Jadhav A, Johnson RL, Diller DJ, Simeonov A, Austin CP, Inglese J. Characterization of chemical libraries for luciferase inhibitory activity. J Med Chem. 2008 Apr 24;51(8):2372-86. Auld DS, Zhang YQ, Southall NT, Rai G, Landsman M, Maclure J, Langevin D, Thomas CJ, Austin CP, Inglese J. A Basis for Reduced Chemical Library Inhibition of Firefly Luciferase Obtained from Directed Evolution. J. Med. Chem., 2009, 52 (5), pp 1450#1458 [3] Auld DS, Thorne N, Nguyen DT, Inglese J. A specific mechanism for nonspecific activation in reporter-gene assays. ACS Chem Biol. 2008 Aug 15;3(8):463-70. Auld DS, Thorne N, Maguire WF, Inglese J. Mechanism of PTC124 activity in cell-based luciferase assays of nonsense codon suppression. Proc Natl Acad Sci U S A. 2009 Mar 3;106(9):3585-90. Inglese J, Auld DS, Jadhav A, Johnson RL, Simeonov A, Yasgar A, Zheng W, Austin CP. Quantitative high-throughput screening: a titration-based approach that efficiently identifies biological activities in large chemical libraries. Proc Natl Acad Sci U S A. 2006 Aug 1;103(31):11473-8.
Four uL of substrate mix (final concentration, 50 mM imidazole pH 7.2, 50 mM KCl, 7 mM MgCl2, 10 uM ATP, 0.01% Tween 20, 0.05% BSA) was dispensed into white 1536 well plates. Twenty-three nL of compound was delivered by a pin tool and 2 uL of luciferase detector mix (PKLight, Cambrex) was added. Following 8-minute incubation at ambient temperature, luminescence was measured by a ViewLux (Perkin Elmer) at 5 seconds exposure/plate.
% is set by controls: 0 for no effect and ±100 for the full control effect; potency is the fitted concentration of half-maximal effect.

Luciferin 4-monooxygenase (Photinus pyralis), sequence (P08659 whole entry, looked up): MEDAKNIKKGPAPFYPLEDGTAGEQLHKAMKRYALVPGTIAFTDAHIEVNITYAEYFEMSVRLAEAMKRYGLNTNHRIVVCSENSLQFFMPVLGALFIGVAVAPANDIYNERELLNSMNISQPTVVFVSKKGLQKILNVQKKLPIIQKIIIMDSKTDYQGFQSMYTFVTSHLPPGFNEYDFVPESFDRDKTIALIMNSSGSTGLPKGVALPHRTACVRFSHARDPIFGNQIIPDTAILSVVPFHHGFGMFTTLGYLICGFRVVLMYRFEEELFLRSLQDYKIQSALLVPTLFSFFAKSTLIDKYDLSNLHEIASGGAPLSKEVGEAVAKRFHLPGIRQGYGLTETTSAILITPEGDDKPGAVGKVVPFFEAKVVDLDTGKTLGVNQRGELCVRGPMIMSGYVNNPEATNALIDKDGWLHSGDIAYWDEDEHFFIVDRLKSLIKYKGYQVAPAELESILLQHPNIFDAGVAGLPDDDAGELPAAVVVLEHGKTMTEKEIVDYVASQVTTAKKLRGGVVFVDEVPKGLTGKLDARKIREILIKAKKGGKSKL

| SMILES | Potency | activity change, negative = inhibition |
| --- | --- | --- |
| CC(C)(c1ccc(OC[C@@H]2CO2)cc1)c1ccc(OC[C@H]2CO2)cc1 |  | inactive |
| CC[C@]1(O)C(=O)OCc2c1cc1n(c2=O)Cc2cc3ccccc3nc2-1 |  | 1.26% [at 11.4 µM] |
| c1ccc(CN2CC[C@@]3(CCCNC3)C2)cc1 |  | 0.194% [at 11.4 µM] |
| COc1ccc(NC(=O)Nc2cccc3cccnc23)cc1 | 5.01 µM (active) |  |
| Cc1cccc([C@H](C)c2cnc[nH]2)c1C |  | inactive |
